From PubChem
A selection: hits, their analogues and other compounds. The true share with any hit is near 1.6%.
KCNQ2 inh – rat KCNQ2 potassium channel inhibitors, primary screen, cell-based, CHO-K1, FluxOR thallium flux, B-score | Potassium voltage-gated channel subfamily KQT member 2 (Rattus norvegicus), O88943 | 20 min; hits give low values | B-score at 10 µM | 310,000 compounds, 1.1% hits | AID 2156, 2009;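 active means fluorescence ratio B-score at most minus 3 library SDs, with starting brightness B-score within 2 library SDs, cut at about -5.5 in these data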
KCNQ2 pot – potentiators of rat KCNQ2 potassium channel | Potassium voltage-gated channel subfamily KQT member 2 (Rattus norvegicus), O88943 | CHO-K1 KCNQ2, FluxOR thallium flux fluorescence; hits give high values | B-score at 10 µM | 310,000 compounds, 0.54% hits | AID 2239, 2010;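 active means fluorescence ratio B-score at least 3 SD of library B-scores, with initial fluorescence B-score within 3 of them, cut at about 5.3 in these data; same plate scores as AID 2156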;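 further: B-score of peak minus minimum over baseline fluorescence ratio after K+ and Tl+ stimulus; positive B-score means potentiation of KCNQ2 with more thallium influx and brighter signal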
Kir21 conf inh – mouse Kir2.1 channel blockers, retest, confirmation, cell-based, FluxOR thallium flux, duplicate; shares compounds with KCNQ2 pot; Kir2.1-expressing cells, FluxOR thallium flux fluorescence; hits give low values; Tl flux remaining, % of negative control (hits give low values), % at 10 µM; 2,300 compounds, 41% hits;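 active means Primary-screen hit whose thallium flux fell at least 3 control SD below untreated wells in both duplicates, with normal baseline fluorescence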;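 further: 0% = blank wells without stimulus and 100% = stimulated no-compound controls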
Target sequence (P35561 whole entry, looked up): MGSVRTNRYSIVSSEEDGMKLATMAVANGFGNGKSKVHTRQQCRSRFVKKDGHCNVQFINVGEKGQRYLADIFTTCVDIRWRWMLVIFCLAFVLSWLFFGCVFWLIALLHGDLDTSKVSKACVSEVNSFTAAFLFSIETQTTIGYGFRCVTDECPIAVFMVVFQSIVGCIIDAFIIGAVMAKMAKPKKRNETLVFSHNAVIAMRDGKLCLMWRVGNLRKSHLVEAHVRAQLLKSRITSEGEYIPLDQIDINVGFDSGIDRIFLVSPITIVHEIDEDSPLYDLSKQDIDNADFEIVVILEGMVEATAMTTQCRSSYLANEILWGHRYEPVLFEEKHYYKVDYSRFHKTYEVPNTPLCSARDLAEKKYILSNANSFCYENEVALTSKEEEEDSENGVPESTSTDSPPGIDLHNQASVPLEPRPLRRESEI
HEK293 ctr – alters thallium flux in parental HEK293 cells, Kir2.1 counter-screen; FluxOR thallium flux fluorescence; 0% = unstimulated blank wells; AID 2105; 2,300 compounds, 19% hits; FluxOR signal as % of negative control (100 = no effect), % at 10 µM; shares compounds with KCNQ2 pot;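 active means dye signal at least 3 control SD above or below untreated wells in both duplicates, raw fluorescence within 3, either direction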;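 further: percent is based on the flux ratio of peak minus minimum fluorescence over baseline F0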
CHO-K1 ctr – nonspecific thallium flux increase in parental CHO-K1, confirmation, counter-screen for KCNQ2 potentiator project, cell-based, FluxOR thallium flux, duplicate; 1,200 compounds, 43% hits; shares compounds with KCNQ2 pot; parental CHO-K1 cells, FluxOR thallium flux fluorescence; zero = vehicle mean+3SD, 100% = vehicle-minus-blank window; activity increase over 3SD of controls, % at 10 µM;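 active means signal rise of at least 3 SD above the untreated control mean, in both duplicate wells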;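 further: counter screen of KCNQ2 potentiator hits so any rise reflects channel-independent effects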
KCNQ1 sel pot – human KCNQ1 channel potentiation off-target, confirmation, selectivity assay for KCNQ2 potentiator project, cell-based, CHO, FluxOR thallium flux; shares compounds with KCNQ2 pot; CHO KCNQ1 stable, FluxOR thallium flux fluorescence; beyond 3SD, as % of vehicle-control signal; activation over 3SD threshold, % at 10 µM; 1,200 compounds, 28% hits; AID 2283, 2010;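 active means fluorescence ratio rise of at least 3 SD of vehicle wells above their mean, in both replicate wells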;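 further: 0% = vehicle mean plus 3 SD and 100% = vehicle minus unstimulated blank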
KCNQ2 pot confirm – rat KCNQ2 channel potentiators, confirmation, cell-based, CHO, FluxOR thallium flux, duplicate. shares compounds with KCNQ2 pot. CHO-KCNQ2 cells, FluxOR thallium flux fluorescence. potentiation, less the hit threshold, % at 10 µM. 1,200 compounds, 68% hits;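 active means fluorescence ratio rising 3 SD or more over the vehicle control mean in both replicates, plus primary screen hit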;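 further: peak minus minimum thallium fluorescence divided by baseline after K/Tl stimulus; 0% = vehicle mean plus 3 SD and 100% = vehicle minus unstimulated blank difference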
Kir2-1 sel – mouse Kir2.1 channel activation off-target, confirmation, selectivity assay for KCNQ2 potentiator project, cell-based, HEK293, FluxOR thallium flux. shares compounds with KCNQ2 pot. activity over 3SD threshold, % at 10 µM. 1,200 compounds, 2% hits. HEK293 Kir2.1, FluxOR thallium flux fluorescence;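 active means fluorescence ratio rise of at least 3 SD above the vehicle-control mean, seen in both replicates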;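 further: 0% = vehicle mean plus 3 SD and 100% = vehicle minus no-stimulus blank window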
KCNQ2 W236L pot – potentiators of retigabine-insensitive KCNQ2 W236L, mechanism study for KCNQ2 potentiator project, cell-based, rat KCNQ2 W236L, CHO, automated patch clamp | shares compounds with KCNQ2 pot | automated patch clamp current | current increase over 3SD of negative controls (%), hits give high values, % at 25 µM | 940 compounds, 10% hits | AID 2558, 2010;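 active means current increase at least 3 SD of the untreated controls above them in both duplicate recordings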
* hit, by the source's call.

How did O=C(CSc1nc2ccccc2c(=O)n1Cc1ccccc1)Nc1ccc(Br)cc1C(=O)O do in these assays?
KCNQ2 inh: inactive; KCNQ2 pot: 3.3

Results for O=C(Oc1ccc(Br)cc1C(=S)N1CCOCC1)c1ccc([N+](=O)[O-])cc1[N+](=O)[O-] ?
KCNQ2 inh: inactive

What do the screens show for `CCCn1c(=NC(=O)c2ccco2)c(C(=O)OCC)cc2c(=O)n3ccccc3nc21`?
KCNQ2 inh: inactive; KCNQ2 pot: 0.09

How did S=C(NCCc1cccc(Cl)c1)NCc1ccccc1 do in these assays?
KCNQ2 inh: inactive; KCNQ2 pot: 7.49*; CHO-K1 ctr: 9.3*; KCNQ1 sel pot: 41.3*; KCNQ2 pot confirm: 12.3*; Kir2-1 sel: -58.2; KCNQ2 W236L pot: inactive

What do the screens show for `COc1ccccc1-n1c(-c2ccccc2)c[n+]2c1CCc1ccccc1-2`?
KCNQ2 inh: inactive

What do the screens show for `Cc1cc(C)c(NC(=O)Nc2ccccc2C)c(Cl)c1`?
KCNQ2 inh: inactive; KCNQ2 pot: 0.11

How did CCOC(=O)c1c(-c2cccs2)csc1NC(=O)c1ccncc1 do in these assays?
KCNQ2 inh: inactive; KCNQ2 pot: 0.91

Results for COCC(=O)Nc1ccc(C)c(Cl)c1 ?
KCNQ2 inh: inactive; KCNQ2 pot: 2.11

Results for COc1ccc(CN2CCN(Cc3cc4ccccc4o3)CC2CCO)c(F)c1 (stereo not given) ?
KCNQ2 inh: inactive

How did CCCCC(=O)Nc1c(C)cc(C)cc1Cl do in these assays?
KCNQ2 inh: inactive; KCNQ2 pot: 12.1*; Kir21 conf inh: inactive; HEK293 ctr: inactive; CHO-K1 ctr: -24.9; KCNQ1 sel pot: -13.6; KCNQ2 pot confirm: 53.2*; Kir2-1 sel: -33.9; KCNQ2 W236L pot: inactive

Results for O=C1NC[C@H](c2ccccc2)N(CCC23CC4CC(CC(C4)C2)C3)C1=O ?
KCNQ2 inh: inactive

How did COc1ccc(CC(=O)Nc2cc(C)ccc2O)cc1OC do in these assays?
KCNQ2 inh: inactive

Results for Cc1cc(C)c2ccc(NN)nc2c1O ?
KCNQ2 inh: inactive

How did ON/C=N/C(=S)Nc1ncc(C(F)(F)F)cc1Cl do in these assays?
KCNQ2 inh: inactive; KCNQ2 pot: 10.9*; Kir21 conf inh: inactive; HEK293 ctr: 140.0%*; CHO-K1 ctr: -1.2; KCNQ1 sel pot: -13.1; KCNQ2 pot confirm: 40.6*; Kir2-1 sel: -36.9; KCNQ2 W236L pot: inactive

How did S=c1nc[nH]c2c1sc1nc(N3CCOCC3)c3c(c12)CCCC3 do in these assays?
KCNQ2 inh: inactive; KCNQ2 pot: 12*; Kir21 conf inh: inactive; HEK293 ctr: 270.0%*; CHO-K1 ctr: 35.8*; KCNQ1 sel pot: -18.9; KCNQ2 pot confirm: 60.2*; Kir2-1 sel: -10.3; KCNQ2 W236L pot: inactive

How did CC(NC(=O)C1CCCC1)c1ccc(Br)cc1 (stereo not given) do in these assays?
KCNQ2 inh: inactive; KCNQ2 pot: 7.07*; Kir21 conf inh: inactive; HEK293 ctr: inactive; CHO-K1 ctr: -21.1; KCNQ1 sel pot: 28.4*; KCNQ2 pot confirm: 9.0*; Kir2-1 sel: -27.6; KCNQ2 W236L pot: inactive

How did CC(=O)c1cc(Cl)ccc1OC(=O)c1ccco1 do in these assays?
KCNQ2 inh: inactive; KCNQ2 pot: 1.46

How did Cc1ccc2nc(-c3cccc(S(=O)(=O)N4CC(C)OC(C)C4)c3)cn2c1 (stereo not given) do in these assays?
KCNQ2 inh: inactive

What do the screens show for `COC(/C(=N/O)c1ccc(Cl)cc1)c1ccccc1` (stereo not given)?
KCNQ2 inh: inactive

What do the screens show for `O=[N+]([O-])c1ccc(/C=N/Nc2nc(N3CCCCC3)nc(N3CCCCC3)n2)cc1`?
KCNQ2 inh: inactive

How did COc1ccccc1CNCc1ccc(OC)c2ccccc12 do in these assays?
KCNQ2 inh: inactive; KCNQ2 pot: 0.16; Kir21 conf inh: 36.0%*; HEK293 ctr: inactive

How did O=c1c2ccccc2nc(SCc2nnc(-c3ccccc3Br)o2)n1-c1ccccc1 do in these assays?
KCNQ2 inh: inactive

Results for O=C(O)c1cccc(NN=C2c3ccccc3-c3ccccc32)c1 ?
KCNQ2 inh: inactive

How did Cc1cccc(CC(=O)NCC2CCCCC2)c1 do in these assays?
KCNQ2 inh: inactive; KCNQ2 pot: 9.38*; Kir21 conf inh: inactive; HEK293 ctr: inactive; CHO-K1 ctr: 38.7*; KCNQ1 sel pot: -17.5; KCNQ2 pot confirm: 27.8*; Kir2-1 sel: -26.9; KCNQ2 W236L pot: inactive

Results for CCCCS(=O)(=O)/C=C\C1C2C=CC(C2)C1S(=O)(=O)CCCC (stereo not given) ?
KCNQ2 inh: inactive

Results for CCOC(=O)C1(CC2CCCCO2)CCN(Cc2cc3ccccc3[nH]2)CC1 (stereo not given) ?
KCNQ2 inh: inactive; KCNQ2 pot: 8.45*; CHO-K1 ctr: -28.8; KCNQ1 sel pot: -9.8; KCNQ2 pot confirm: -23.9; Kir2-1 sel: -59.6

How did COc1ccc(CCN2CCCC(CN(C)Cc3cccc(OC)c3)C2)cc1 (stereo not given) do in these assays?
KCNQ2 inh: inactive; KCNQ2 pot: 0.89; Kir21 conf inh: 33.0%*; HEK293 ctr: inactive
